Out of some 310,000 compounds screened, about 14,000 (4.5%) showed an effect of 50% or more. Effects have a minus sign here. For the sample, strong results were picked, then their nearest neighbours and some compounds at random.
molecular target: human ether-à-go-go-related gene (hERG) potassium channel (human, UniProt Q12809); assay: primary screen, population patch clamp on CHO cells stably expressing hERG; higher = less effect of the substance
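Also: peak tail current of the secondary pulse compared with the same well before compound.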

human ether-à-go-go-related gene (hERG) potassium channel, sequence (Q12809 whole entry, looked up): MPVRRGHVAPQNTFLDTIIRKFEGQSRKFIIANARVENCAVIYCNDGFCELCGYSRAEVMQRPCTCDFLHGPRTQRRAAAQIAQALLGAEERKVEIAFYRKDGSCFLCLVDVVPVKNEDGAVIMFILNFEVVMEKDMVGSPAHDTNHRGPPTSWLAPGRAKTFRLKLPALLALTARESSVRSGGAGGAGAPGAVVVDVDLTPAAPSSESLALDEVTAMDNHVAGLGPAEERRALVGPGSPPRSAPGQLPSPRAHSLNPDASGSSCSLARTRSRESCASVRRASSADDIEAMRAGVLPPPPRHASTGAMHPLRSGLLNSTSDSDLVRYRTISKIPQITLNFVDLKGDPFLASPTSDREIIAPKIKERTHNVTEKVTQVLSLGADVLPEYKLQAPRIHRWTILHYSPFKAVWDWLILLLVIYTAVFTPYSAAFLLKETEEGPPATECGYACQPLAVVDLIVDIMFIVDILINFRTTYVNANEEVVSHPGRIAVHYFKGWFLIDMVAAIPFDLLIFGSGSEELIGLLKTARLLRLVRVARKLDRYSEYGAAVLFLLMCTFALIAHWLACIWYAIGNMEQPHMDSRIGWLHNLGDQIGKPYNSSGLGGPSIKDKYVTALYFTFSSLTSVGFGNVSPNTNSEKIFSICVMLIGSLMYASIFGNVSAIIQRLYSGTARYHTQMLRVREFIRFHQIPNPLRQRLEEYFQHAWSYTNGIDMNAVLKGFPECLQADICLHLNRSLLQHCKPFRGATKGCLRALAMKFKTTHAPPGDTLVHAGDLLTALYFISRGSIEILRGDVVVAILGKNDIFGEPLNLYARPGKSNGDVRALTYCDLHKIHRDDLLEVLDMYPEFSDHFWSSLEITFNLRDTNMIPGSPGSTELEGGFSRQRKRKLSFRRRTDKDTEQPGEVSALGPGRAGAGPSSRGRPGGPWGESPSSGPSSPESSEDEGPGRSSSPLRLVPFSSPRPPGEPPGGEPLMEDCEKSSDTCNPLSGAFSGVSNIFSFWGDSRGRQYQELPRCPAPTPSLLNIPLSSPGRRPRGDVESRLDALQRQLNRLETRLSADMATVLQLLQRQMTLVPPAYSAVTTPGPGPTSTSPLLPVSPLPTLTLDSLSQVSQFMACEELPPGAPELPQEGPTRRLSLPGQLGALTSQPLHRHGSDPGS

Compound | hERG current change (%, negative = inhibition) at 10uM [%]
COc1ccc(-n2ccc3ccccc32)cc1 | 13
Clc1ccc2c(N3CCOCC3)ccnc2c1 | -17.1
CN(Cc1ccco1)S(=O)(=O)c1ccc(CN2C(=O)c3cccnc3C2=O)s1 | -63.4
CC(=O)c1cccc(NC(=O)CCCN(C)S(=O)(=O)c2ccc(F)cc2)c1 | -2.1
CN(C)S(=O)(=O)N1CCN(CC(O)COc2ccc(C(=O)c3ccccc3)cc2)CC1 (centres unmarked) | -70.2
NC(Cc1ccc(O)c([N+](=O)[O-])c1)C(=O)O (centres unmarked) | 15.2
CCCn1c(O)c(N=NC(=O)c2cccnc2)c2cc(Br)ccc21 | -3.7
Cc1ccc(S(=O)(=O)c2c(C)nn(C(C)(C)C)c2OC(=O)c2ccc(Br)o2)cc1 | 7.32
Cn1c(CN2CCCCC2)nc2cc(NS(=O)(=O)c3ccc(Cl)cc3)ccc21 | -62.5
CC1(C)CC(NNCCC#N)=CC(=[N+]2CCCC2)C1.[I-] | 5.87
Cc1ccc2nc(SCC(=O)NCc3ccco3)[nH]c2c1 | -0.695
CC(Sc1ccc(Cl)cc1)C(=O)NCC(c1ccco1)N1CCCCC1 (centres unmarked) | -54.1
Cc1nnsc1C(=O)NNS(=O)(=O)c1ccccc1 | 8.81
CSc1ccccc1NC(=O)CSCc1ccc(C)cc1 | -7.79
CCC(=O)c1ccc(OCC(O)CN2CCN(C(c3ccccc3)c3ccccc3)CC2)cc1 (centres unmarked) | -67.2
O=C(c1nn(Cc2ccccc2)c(=O)c2ccccc12)N1CCN(c2ccccn2)CC1 | -66.3
CN(C)CCCN1C(=O)c2cccc3cccc(c23)C1=O | -16
CCCCn1c(CN2CCN(CCO)CC2)nc2ccccc21 | -66
O=C(CSc1ccc2nnc(-c3cccs3)n2n1)N1CCCC1 | -43.4
Cc1cc(C(=O)CC#N)c(C)n1-c1ccc(OC(F)F)cc1 | -21.5
O=C(CNc1ccccc1)Nc1ccc(F)cc1 | 3.4

Compound | hERG current change (%, negative = inhibition) at 10uM [%]
COc1ccc(OC)c(Nc2nc(NCCO)c3ccccc3n2)c1.Cl | -44.4
O=C(Nc1nccs1)C1CCN(S(=O)(=O)c2ccc(Cl)c(C(F)(F)F)c2)CC1 | -0.668
CCc1cc2c(NC(Cc3c[nH]c4ccccc34)C(=O)O)nc(C)nc2s1 (centres unmarked) | 31.3
CC1CCN(C(=O)C(C)c2ccc([N+](=O)[O-])cc2)CC1 (centres unmarked) | -3.41
COc1ccccc1CC(=O)N1CCN(c2cccc(C(F)(F)F)c2)CC1 | -9.71
CCCC(C(=O)O)n1c(O)c(C=C2N=c3ccccc3=N2)sc1=S (centres unmarked) | 6.16
Cc1noc(C)c1S(=O)(=O)N1CCC(C(=O)c2ccccc2)CC1 | -43
O=C(CN1CCOCC1)Nc1ncc(Cc2cccc(Cl)c2Cl)s1 | -51.4
O=C(NNS(=O)(=O)c1ccc(C(F)(F)F)cc1)c1cnn(-c2ccccc2)c1C(F)(F)F | 11.5
CC(C)(C)NC(=O)COC(=O)c1cc(S(=O)(=O)N2CCCCC2)ccc1N1CCOCC1 | -6.23
CCOC(=O)CSc1nc2c(sc3ccccc32)c(=O)n1CCCN1CCOCC1 | -65.9
Cc1ccc(S(=O)(=O)NC2(C(F)(F)F)NC(=O)N(c3ccc(F)cc3)C2=O)cc1 (centres unmarked) | 9.68
COc1ccc(C2=Nn3c(nnc3-c3cc(C)[nH]n3)SC2)cc1 | -64
CCN1CC(CN(C)Cc2nc(-c3ccc(C(F)(F)F)cc3)oc2C)CC1=O (centres unmarked) | -51.5
COc1ccc(S(=O)(=O)N(Cc2ccccc2)c2ccccc2C(=O)N2CCOCC2)cc1 | -8.54
COc1ccc(-c2nnn(CC(=O)N(C3CCCCC3)C(C)C(=O)NC3CCCC3)n2)cc1OC (centres unmarked) | -22.1
O=c1c2ccccc2nc(SCc2ccncc2)n1CC1CCCO1 (centres unmarked) | -54
Clc1ccc2c(c1)-c1nnc(Br)n1-c1ccccc1S2 | -52.5
CCCCC1CC(C)(C(=O)CSc2nc3ccccc3s2)OC1=O (centres unmarked) | -0.178
COC(=O)c1ccc(C(=O)OC)c(NS(C)(=O)=O)c1 | -1.73
Cc1ccccc1C1=NCC(=S)Nc2ccc(Cl)cc21 | 0.98

Compound | hERG current change (%, negative = inhibition) at 10uM [%]
Cc1cccnc1NC(=O)c1ccc(Cl)c(S(=O)(=O)N2CCCC2)c1 | -9.58
COc1ccc(CNC(=O)c2n[nH]c3ccccc23)cc1OC | 11.6
O=c1oc2ccc(Cl)cc2cc1-c1ccccc1 | 22.4
COCCNC(=O)c1ccc2c(c1)S(=O)(=O)c1cc(Cl)ccc1C2=O | -3.38
COc1ccc(CC(=O)N2CCN=C2SCc2cccc([N+](=O)[O-])c2)cc1 | -5.33
CCOc1cc(C(=O)N2CCc3cc(OC)c(OC)cc3C2)ccc1OC(F)F | -35.7
Cc1cccc(OCC(O)Cn2c(=N)n(Cc3ccccc3)c3ccccc32)c1.Cl (centres unmarked) | -71
CCc1cc2c(=O)n(N)c(CCC(=O)O)nc2s1 | -8.56
COc1ccc(CC(=O)NCC2CCCN(Cc3ccc(OC)cc3F)C2)cc1 (centres unmarked) | -36.9
COCCOc1ccc(C(F)(F)F)cc1NC(=O)c1ccc(C)cc1 | -0.151
CCOC(=O)c1c2c3c(cccc3[nH]c1=O)C(=O)c1ccccc1-2 | 17.6
COc1cc(C(=O)NC(=S)NNC(=O)c2ccc3c(c2)OCO3)cc(OC)c1OC | 8.08
COc1ccccc1N(CC(O)CN1CCOCC1)S(=O)(=O)c1ccccc1 (centres unmarked) | 12.7
CCNc1nc(SCC(=O)Nc2ccc(Cl)c(Cl)c2)nc(N(C)C)n1 | 14.8
Cn1c(=O)c2c(nc(SCC(=O)NCc3ccc4c(c3)OCO4)n2Cc2ccc(F)cc2)n(C)c1=O | -63.1
Cn1cc(-c2nnnn2-c2ccc(Cl)cc2)c(=O)c2ccccc21 | -69.3
CCn1c(SCC(=O)N2CCCCCC2)nc2ccccc2c1=O | -10.4
CCN(CC)CCN(C(=O)c1ccc2c(c1)OCCO2)c1nc2ccc(C)cc2s1.Cl | -71.2
CCc1ccc2[nH]c(=O)c(C(c3nnnn3CCOC)N3CCN(c4ccccc4)CC3)cc2c1 (centres unmarked) | -11.6
COc1cc(CCC(=O)N2CCN(c3ccc(N4CCOCC4)nn3)CC2)cc(OC)c1OC | -9.65
COC(=O)c1ccc(COC(=O)CNC(=O)CNC(=O)c2ccc(OC)cc2)cc1 | -6.8

Compound | hERG current change (%, negative = inhibition) at 10uM [%]
Cn1cnc2c1c(=O)n(Cc1cccc(F)c1)c(=O)n2C | 12
CN1C(=O)C(=O)/C(=C(/O)c2ccc(Br)cc2)C1c1ccccc1F (centres unmarked) | 8.71
Cc1ccc(OCCOC(=O)c2c(-c3ccccc3)noc2C)cc1 | 7.59
O=C(COC(=O)c1ccco1)NC(c1ccccc1)c1ccccc1 | 3.56
Cc1ccc(NC(=O)c2sc3ncnc(N4CCN(c5ccccn5)CC4)c3c2C)c(C)c1 | -48.4
Cc1cc(NC(=O)c2ccc(Br)o2)ccc1NC(=O)c1ccco1 | -58.2
CCOC(=O)N1CCN(C(=O)c2ccc(Cn3c(=S)[nH]c4ccc(Br)cc4c3=O)cc2)CC1 | 13.3
CCC(CO)NCC(O)COCc1ccc2c(c1)OCO2 (centres unmarked) | 10.1
Cc1cc(C(=O)N2CCCC(N3CCN(c4ccccc4C)CC3)C2)n(C)n1 (centres unmarked) | -88.8
O=C1CCCC(=O)N1c1ccc(O)cc1 | 2.73
O=C(CCCCn1c(=O)[nH]c2ccccc2c1=O)NCc1ccc2c(c1)OCO2 | -6.99
COc1cccc(C(=O)C2CCCN(Cc3cn[nH]c3C3CCCCC3)C2)c1 (centres unmarked) | -32.1
OC(COc1cccc2ccccc12)CN1CCN(c2ccccc2Cl)CC1 (centres unmarked) | -50.2
CCCCN(C(=O)c1cc(CC)c(C)s1)c1c(N)n(CCC)c(=O)[nH]c1=O | -20.8
Cc1ccc(C2=Nc3cccnc3C(c3ccccc3)=NN2)cc1 | 0.802
CC1=C(C(=O)OC(C)C)C2(O)C(=O)c3ccccc3C2(O)N1 (centres unmarked) | 12
S=C(NCc1ccccc1)NCc1cccc(CNC(=S)NCc2ccccc2)c1 | 21.7
CCCCS(=O)CC(CS(=O)CCCC)OC(=O)c1ccc(C)cc1 (centres unmarked) | -49.2
O=C(NNC(=S)Nc1ccccc1)c1cccc(S(=O)(=O)N2CCOCC2)c1 | 15.3
COCCCNC(=O)c1sc2ncnc(N3CCc4ccccc4C3)c2c1C | -23.9

Reference: paper PMC4336329 (PLoS ONE, 2015)
